This is an account of results in a collection of fitness landscapes (doi:10.1126/science.1257360).

The chains are these.
B1: PhoQ; a variant is named by its letters at X, in order, P23837 (parent)
chain: MKKLLRLFFPLSLRVRFLLATAAVVLVLSLAYGMVALIGYSVSFDKTTFRLLRGESNLFYTLAKWENNKLHVELPENIDKQSPTMTLIYDENGQLLWAQRDVPWLMKMIQPDWLKSNGFHEIEADVNDTSLLLSGDHSIQQQLQEVREDDDDAEMTHSVAVNVYPATSRMPKLTIVVVDTIPVELKSSYMVWSWFIYVLSANLLLVIPLLWVAAWWSLRPIEALAKEVRELEEHNRELLNPATTRELTSLVRNLNRLLKSERERYDKYRTTLTDLTHSLKTPLXXLQXXLRSLRSEKMSVSDAEPVMLEQISRISQQIGYYLHRASMRGGTLLSRELHPVAPLLDNLTSALNKVYQRKGVNISLDISPEISFVGEQNDFVEVMGNVLDNACKYCLEFVEISARQTDEHLYIVVEDDGPGIPLSKREVIFDRGQRVDTLRPGQGVGLAVAREITEQYEGKIVAGESMLGGARMEVIFGRQHSAPKDE

The full ranking holds about 140,000 sequences; the median of “enrichment ratio after two sorts for PhoP signalling” is about 0, and the highest 2% start at about 11. What follows is part of a selection rich in the highest values, with near analogues and random picks from the rest. Where only a bound is given, the exact number is not on record here.

This test covers variants of B1. Description: enrichment ratio after two sorts for PhoP signalling (ratio (wild type AVST 3.29)); higher = more functional. Particulars: with PhoP (E. coli).
Turning to RFHY, the enrichment ratio is no more than 0.25. With MMCI, the enrichment ratio was no more than 0.25. On to SCAE, for which the enrichment ratio came to 8.81. For the variant NGYM, the enrichment ratio was no more than 0.25. Regarding QTYM, the enrichment ratio worked out at 0.346. For RGYM, the enrichment ratio is no more than 0.25. With QQYN, the enrichment ratio was no more than 0.25. To QQYM belongs 47.2; to TKYM, 25.3. Turning to FFYM, the enrichment ratio was no more than 0.25. Regarding QQYI, the enrichment ratio is no more than 0.25. In the case of TGYM, the enrichment ratio came out at 26.5. As for MKYM, the enrichment ratio came out at 6.46. On to TKYN, for which the enrichment ratio is no more than 0.25. As to QGYM, the enrichment ratio came out at 23.9.

On to LYSK, for which the enrichment ratio was no more than 0.25.

With DGPS, the enrichment ratio is no more than 0.25.

For NVIN, the enrichment ratio is no more than 0.25. Consider YLDS, for which the enrichment ratio was no more than 0.25.

Turning to TVAW, the enrichment ratio came out at 2.61. Turning to SNQY, the enrichment ratio amounted to 2.66.

Consider VDNL, for which the enrichment ratio was no more than 0.25. As to REKA, the enrichment ratio was no more than 0.25.

Take QDYM: the enrichment ratio is no more than 0.25. For the variant QEFM, the enrichment ratio turned out to be 18.2. To QRFM belongs no more than 0.25. Turning to STYM, the enrichment ratio was found to be 0.458.

As for QEYM, the enrichment ratio was determined as 24.7. Regarding QKFM, the enrichment ratio is no more than 0.25.

Take GMSV: the enrichment ratio turned out to be 6.09.

In the case of MLVP, the enrichment ratio was no more than 0.25. The same measure for NCCG: no more than 0.25; for QAWH: 31.4. Consider NEWH, for which the enrichment ratio was no more than 0.25. As to KAWH, the enrichment ratio is no more than 0.25. On to HPWH, for which the enrichment ratio is no more than 0.25. As to HRWH, the enrichment ratio is no more than 0.25. On to TQWH, for which the enrichment ratio was found to be 21.9.

For TEWH, the enrichment ratio turned out to be 35.2. As to NAWH, the enrichment ratio is no more than 0.25. In the case of TGWH, the enrichment ratio came to 19.8. With NVWH, the enrichment ratio was no more than 0.25. Regarding KCWH, the enrichment ratio is no more than 0.25. Consider KSWH, for which the enrichment ratio is no more than 0.25. Consider KQNP, for which the enrichment ratio is no more than 0.25.

With RGWC, the enrichment ratio was no more than 0.25.

In the case of PCRT, the enrichment ratio was no more than 0.25. In the case of DAYY, the enrichment ratio is no more than 0.25.

Turning to HSCT, the enrichment ratio was no more than 0.25. To VRFP belongs no more than 0.25; to DLDP, no more than 0.25. To DHCF belongs no more than 0.25; to MCIR, no more than 0.25; to TEVT, 3.71. TEAT: the enrichment ratio came to 17. For MELD, the enrichment ratio is no more than 0.25. As for TELA, the enrichment ratio turned out to be 16.8. The same measure for TELT: 14.5; for NELD: no more than 0.25; for TEWI: 4.93. Regarding TEET, the enrichment ratio was no more than 0.25. On to TEYI, for which the enrichment ratio was found to be 8.43.

Consider TENT, for which the enrichment ratio was determined as 3.14. For TELD, the enrichment ratio was determined as 13.4. In the case of TEFT, the enrichment ratio worked out at 5.71. Regarding NHGP, the enrichment ratio is no more than 0.25.

Turning to KQPT, the enrichment ratio is no more than 0.25.

Regarding KTHI, the enrichment ratio was no more than 0.25. Take QTDQ: the enrichment ratio is no more than 0.25. The same measure for GRFL: no more than 0.25; for AWWN: no more than 0.25; for HNIY: no more than 0.25. Turning to YESG, the enrichment ratio was determined as 0.306. Consider HPLH, for which the enrichment ratio was no more than 0.25. To NELH belongs 2.12.

On to TELN, for which the enrichment ratio is 21.6. NELC: the enrichment ratio was determined as 5.14.

As to TELH, the enrichment ratio stood at 11.2. The same measure for HPLN: no more than 0.25; for NELY: no more than 0.25; for QELC: no more than 0.25. Consider TELC, for which the enrichment ratio turned out to be 11.4. The same measure for TEYN: 3.14; for TELY: 15.5; for DELY: no more than 0.25. Turning to KTRY, the enrichment ratio was no more than 0.25. As for PMLD, the enrichment ratio is no more than 0.25. On to APTN, for which the enrichment ratio was no more than 0.25.

Turning to QEAF, the enrichment ratio is no more than 0.25.

Turning to QRGT, the enrichment ratio was no more than 0.25. Take TEAS: the enrichment ratio is 16.2. As for TEAA, the enrichment ratio came out at 2.61.

On to MEAS, for which the enrichment ratio is 3.94.

Take TEAD: the enrichment ratio was found to be 16.8. For the variant QGGT, the enrichment ratio amounted to 8.36. On to QEAS, for which the enrichment ratio was 10.1.

QEGT: the enrichment ratio came to 24.3. The same measure for MEAF: no more than 0.25; for TEAF: 13.8; for QEAD: no more than 0.25. EISC: the enrichment ratio is no more than 0.25. For KVKA, the enrichment ratio was no more than 0.25. In the case of EFER, the enrichment ratio was no more than 0.25. To EFNA belongs no more than 0.25; to IKFE, no more than 0.25. In the case of PTLL, the enrichment ratio was no more than 0.25. Consider SHIM, for which the enrichment ratio worked out at 2.2. Turning to PILC, the enrichment ratio was no more than 0.25. With TELL, the enrichment ratio was determined as 16.9. Turning to MELF, the enrichment ratio is 0.528. Consider TEYS, for which the enrichment ratio is 11.9. The same measure for TELW: no more than 0.25. Regarding CDYS, the enrichment ratio is no more than 0.25.

As to TELS, the enrichment ratio amounted to 12.5. For TELP, the enrichment ratio was no more than 0.25. Turning to TELF, the enrichment ratio was 12.2.

For NELL, the enrichment ratio was no more than 0.25. For the variant NELF, the enrichment ratio is no more than 0.25. With YTYS, the enrichment ratio was no more than 0.25. With MELL, the enrichment ratio was determined as 3.52. To PWMG belongs no more than 0.25. Take ETEG: the enrichment ratio was no more than 0.25. As for ASGY, the enrichment ratio was 3.18. To YDLK belongs no more than 0.25. Turning to MDNI, the enrichment ratio was no more than 0.25.

With IQKP, the enrichment ratio was no more than 0.25.

On to VRDA, for which the enrichment ratio was no more than 0.25. The same measure for WIHY: no more than 0.25. The same measure for FACS: no more than 0.25; for ESAP: no more than 0.25. Turning to RPEH, the enrichment ratio is no more than 0.25. As for QELI, the enrichment ratio is no more than 0.25. As to MELI, the enrichment ratio turned out to be 6.46. The same measure for TEGT: 22.6; for THGT: no more than 0.25; for TELI: 19.5. Turning to NHGT, the enrichment ratio was no more than 0.25. In the case of ADTR, the enrichment ratio is no more than 0.25. Turning to QRFP, the enrichment ratio is no more than 0.25. To VSPY belongs no more than 0.25; to QFWC, 17.1; to TGWC, 13.8. In the case of QRWC, the enrichment ratio is no more than 0.25. Consider LCWC, for which the enrichment ratio is no more than 0.25. QPWC: the enrichment ratio was no more than 0.25. The same measure for TSWC: 17.5; for KSWC: no more than 0.25.

For YAWC, the enrichment ratio was no more than 0.25. Take KAWC: the enrichment ratio is no more than 0.25. Turning to MMWC, the enrichment ratio was no more than 0.25.

For TAWC, the enrichment ratio came to 11.3. On to WIWC, for which the enrichment ratio is no more than 0.25. With NPNK, the enrichment ratio is no more than 0.25.
